The source of these data is PubChem BioAssay AID489036 (National Center for Advancing Translational Sciences (NCATS), 2010).

A short description of the test: VP16 selectivity assay for inhibitors of ROR gamma transcriptional activity. The conditions noted are these: Drosophila Schneider Gal4-VP16 UAS-luciferase reporter, 20 h; series mostly up to 92.2 µM. The source says: NIH Molecular Libraries Probe Production Network [MLPCN] NIH Chemical Genomics Center [NCGC] MLPCN Grant: R03 DA026211-01 Assay Provider: Dan Littman, New York University Assay Overview: The retinoic acid-related orphan receptor (ROR) gamma is a transcription factor that has a central role in the differentiation of Th17 cells, a subset of T helper cells that secrete the inflammatory cytokines IL-17, IL-17F, and IL-22. Th17 cells have been implicated in graft versus host disease, autoimmune disease and asthma. ROR gamma is induced in naive T helper cells in the presence of TGF-beta combined with IL-6, IL-21, or IL-23, and thereafter directs the expression of the Th17 lineage cytokines. […] Small molecule inhibitors that inhibit components common to the RORgt and VP16 assays, such as the Gal4 DNA binding domain or the UAS luciferase reporter, will be active in both assays and thus scored as nonspecific.
Assay Protocol Summary: For screening, 600 cells in 4 uL/well were dispensed into white solid 1536-well plates (Grenier) using a solenoid-based dispenser. […] After addition of 1.5 uL Photinus luciferase detection reagent, the plates were incubated 10 min at ambient temperature and then read by an ViewLux (Perkin Elmer) to detect luminescence.
In general terms: Reporter assays use an easily measured gene product as a stand-in for the process of interest.

Records with an inconclusive call do not appear. The source made the active and inactive calls. Calls come from the whole dose curve; as a rule, active = well fitted inhibition curve with a large enough effect; inconclusive = small, poorly fitted or top-dose-only effect, or effect the other way; inactive = flat fitted curve, though single readings scatter.

Turning to `CC1OC(O[C@@H]2C(O)CC(O[C@@H]3C(O)C[C@@H](OC4CC[C@@]5(C)C6CC[C@]7(C)C(C8=CC(=O)OC8)C(O)C[C@@]7(O)[C@H]6CC[C@@H]5C4)OC3C)OC2C)CC(O)C1O` (some centres not stated), the outcome was inactive.

With `CO[C@H]1[C@@H](O)CC(OC2[C@@H](O)CC(OC3[C@@H](O)C[C@H](OC4CC[C@@]5(C)C(CCC6C5CC(O)[C@]5(C)[C@H](C7=CC(=O)OC7)CCC65O)C4)O[C@@H]3C)O[C@@H]2C)O[C@@H]1C` (some centres not stated), the call was inactive.
